From PubChem BioAssay (NCI)
Compounds without any hit were thinned out: in the full panel of roughly 83,000, 20% have a hit.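 Results are percent growth after 48 hours of single-concentration exposure. 100 means growth as in untreated cells, lower positive values show inhibition; negative values down to -100 show cell death.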 Calls of active or inactive are those of the source. Rule for the calls: active = growth percent below 10; inactive = the rest.

The compounds below were run on MDA-MB-435 melanoma (assay: NCI-60 one-dose screen, 48 h (100 = growth as untreated, 0 = no growth, -100 = all killed)). Settings: 10 µM unless noted.
In the case of `Cc1cc(=O)oc2cc(Oc3nc(-c4ccccc4)cn4c(-c5ccccc5)cnc34)ccc12`, the growth was 72.1% (inactive).
In the case of `Cc1ccc2c(n1)C[C@H](C(C)(C)O)CC[C@H]2C`, the growth was 102% (inactive).
`Nc1nc(N)c2c(n1)NC(c1cccc(Nc3ccnc4cc(C(F)(F)F)ccc34)c1)CC(c1ccc(Cl)cc1)=N2` (stereo not drawn) was tested, and the growth was -24.8% (active).
For `C(CCCSC1=NCCN1)CCSC1=NCCN1`, the growth was 103% (inactive).
`O=S(=O)(Nc1ccc(Br)cc1)c1ccc(-c2cnc(C3CC3)o2)cc1` was tested, and the growth was -9% (active).
`Nc1n[nH]c2cccc(C#Cc3cccc(C(=O)Nc4ccc(Cl)c(C(F)(F)F)c4)c3)c12` was tested, and the growth was 42.8% (inactive).
`NC(=N\N=C/c1ccc(Cl)cc1Cl)/C(N)=N\N=C/c1ccc(Cl)cc1Cl` was tested, and the growth was 82.6% (inactive).
For `COc1cc(C(=O)/C=C/c2c(-c3cccs3)nc3sc(C)cn23)cc(OC)c1OC`, the growth was -15.1% (active).
In the case of `COc1ccc(Nc2nccc(Nc3ccc4[nH]ncc4c3)n2)cc1`, the growth was 34.9% (inactive).
`Cc1[nH]c(C(=O)Nc2ccccc2OC2CCNC2)c(Cl)c1Cl` (stereo not drawn) was tested, and the growth was 86.4% (inactive).
`CCN1CCN(CCOc2ccc(CNc3ccc4nc(CCC5CCCCC5)[nH]c4c3)cc2)CC1` was tested, and the growth was -17.8% (active).
In the case of `CCCc1cc(CCC)n2nc(N)nc2n1`, the growth was 110% (inactive).
`O=S(=O)(c1ccc(NCSc2nc3ccccc3s2)cc1)c1ccc(NCSc2nc3ccccc3s2)cc1` was tested, and the growth was 112% (inactive).
In the case of `COc1cc(/C=C2\CN(S(=O)(=O)c3ccc(C)cc3)C/C(=C\c3cc(CN4CCCC4)c(O)c(OC)c3)C2=O)cc(CN2CCCC2)c1O`, the growth was -76.8% (active).
For `Cc1cccc(CN(Nc2ccccc2)c2ccccc2)n1`, the growth was 103% (inactive).
With `CCCCN(CCC#N)C(N)=O` the growth was 110% (inactive).
With `N#Cc1c(-c2ccc(F)cc2)cc(-c2cccc(Cl)c2)[nH]c1=O` the growth was 77.1% (inactive).
In the case of `O=C(Nc1cccc(Cn2c(=O)[nH]c3ccc(Oc4ncccn4)cc3c2=O)c1)c1cccc(Cl)c1`, the growth was 42.5% (inactive).
For `O=C1c2c(c3c4cccnc4[nH]c3c3ccc4ccccc4c23)C(=O)N1O`, the growth was 47.9% (inactive).
`COC(=O)c1nc(-c2ccccc2)oc1S(=O)(=O)N1CCN(c2ccc(OC)cc2)CC1` was tested, and the growth was 77.2% (inactive).
With `O=C1c2ccccc2-c2c1c1ccncc1c(=O)n2CCCn1ccnc1` the growth was 86.3% (inactive).
For `C=C(C)Cn1c(SCC(=O)c2cccs2)nc2sc3c(c2c1=O)CCCC3`, the growth was 56% (inactive).
In the case of `CNC1=C([N+](=O)[O-])C(c2ccc(OC)cc2)C(C#N)=C(c2ccc[nH]2)O1` (stereo not drawn), the growth was 96% (inactive).
In the case of `Cn1cc(-c2nc(-c3c[nH]c4c(Cl)nccc34)cs2)c2ccccc21`, the growth was 96.4% (inactive).
With `N/C(=N\c1nc2ccccc2s1)NC(=O)Nc1ccccc1` the growth was 2.22% (active).
With `C#Cc1ccc(NC(=O)Cc2ccc(/C=C/C(=O)c3nccn3C)cc2)cc1` the growth was 83.6% (inactive).
For `Cc1cc2c(C(C)C)c(O)c(O)c(/C=N/O)c2c(O)c1-c1c(C)cc2c(C(C)C)c(O)c(O)c(/C=N/O)c2c1O`, the growth was 37.4% (inactive).
For `O=C(Nc1ccc2[nH]ncc2c1)c1csc(Nc2ccccc2)n1`, the growth was -11.9% (active).
For `COC(=O)c1nc(-c2ccccc2)oc1S(=O)(=O)NCC(c1ccc(Cl)cc1)N1CCCCC1` (stereo not drawn), the growth was 72.1% (inactive).
`O=C(Nc1ccc(Oc2cccc(F)c2)c(Cl)c1)c1cnccn1` was tested, and the growth was -21.2% (active).
With `COc1ccc(Nc2nc(Nc3cc(C)[nH]n3)c3cc(OC)c(OC)cc3n2)cc1` the growth was -97.5% [20 µM] (active).
In the case of `CC(C)=CCC[C@](C)(O)C1CC[C@]2(C)[C@@H]1CC[C@@H]1[C@@]3(C)CC/C(=N\OCCC#N)C(C)(C)[C@@H]3CC[C@]12C` (stereo partly drawn), the growth was 87.7% (inactive).
For `N#C/C(=C\c1cccc2cnccc12)N1N=NC2C=CC=CC21` (stereo not drawn), the growth was 9.28% (active).
